The values below come from PubChem BioAssay AID1671192 (National Center for Advancing Translational Sciences (NCATS), 2021).

Inconclusive results are not listed. Active and inactive are the calls of the source. Calls come from the whole dose curve; as a rule, active = well fitted curve in the direction sought with a large enough effect; inconclusive = small, poorly fitted or top-dose-only effect, or another doubt; inactive = no such curve, though single readings can be large or run the other way.

Sequence of Polyunsaturated fatty acid lipoxygenase ALOX15 (Homo sapiens) (P16050 whole entry, looked up): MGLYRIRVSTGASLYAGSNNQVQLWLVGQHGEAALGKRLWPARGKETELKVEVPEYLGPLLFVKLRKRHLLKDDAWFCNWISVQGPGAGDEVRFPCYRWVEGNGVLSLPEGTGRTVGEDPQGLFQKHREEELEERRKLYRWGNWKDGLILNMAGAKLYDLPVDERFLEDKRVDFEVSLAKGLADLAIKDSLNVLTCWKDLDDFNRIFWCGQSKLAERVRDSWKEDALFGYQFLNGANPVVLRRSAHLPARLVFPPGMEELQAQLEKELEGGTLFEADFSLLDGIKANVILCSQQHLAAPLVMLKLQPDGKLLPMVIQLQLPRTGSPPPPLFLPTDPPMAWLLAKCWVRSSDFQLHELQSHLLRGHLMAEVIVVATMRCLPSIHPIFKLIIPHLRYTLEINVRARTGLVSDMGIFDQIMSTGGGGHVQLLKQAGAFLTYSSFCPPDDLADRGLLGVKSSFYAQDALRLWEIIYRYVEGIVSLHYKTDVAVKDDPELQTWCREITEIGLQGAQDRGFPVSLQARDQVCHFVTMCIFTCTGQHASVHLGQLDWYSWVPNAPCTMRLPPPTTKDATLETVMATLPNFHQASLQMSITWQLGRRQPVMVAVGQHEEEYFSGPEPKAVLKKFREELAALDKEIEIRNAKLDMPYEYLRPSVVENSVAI

The experiment concerns the target Polyunsaturated fatty acid lipoxygenase ALOX15 (Homo sapiens) (UniProt P16050). As to the kind of experiment: Counterscreen qHTS for inhibitors of human arachidonate 12S-lipoxygenase (ALOX12): ALOX15 Assay. The following applies: purified ALOX15 enzyme activity; series mostly up to 233 µM. From the text:
Assay Provider: Theodore R. Holman Ph.D.
University of California, Santa Cruz, California
Human lipoxygenase 12hLO is a member of the closely related lipoxygenase family of enzymes which catalyze the site-specific oxidation of arachidonic acid to various hormone precursor molecules and as such is a candidate for drug development in a variety of disease areas, such as cancer and inflammation. Inhibition of 12hLO activity was screened by utilizing arachidonic acid as a substrate. The extent of hydroperoxide product formation was measured by a secondary chromogenic reaction in which xylenol orange (XO, Sigma-Aldrich, cat. number 39,818-7) reacts with the ferric ions produced from the reaction between the hydroperoxide and ferrous ions. The Fe (III)-XO complex is characterized with red-shifted absorbance at 560 nm. A purified preparation of human 12hLO was supplied by Dr. Holman laboratory, University of California, Santa Cruz.
An assay against arachidonate 15-lipoxygenase (ALOX15) was developed to assess selective inhibition against ALOX12. Desired compounds would show potent inhibition against ALOX12 and minimal to no inhibition against ALOX15.
SEQUENCE No. (e.g., 1, 2, 3, etc.); PARAMETER (e.g., Cells, Incubation, Reagent, etc.); VALUE; DESCRIPTION
1; Enzyme; 3 uL; 40 nM ALOX15 (15hLO-1) enzyme solution dispensed in 1536-well Greiner black, clear bottom plates.
2; Compound; 23 nL; compounds and controls were added.
3; Incubate; 15 min; room temperature.
4; Substrate; 1 uL; 50 uM arachidonic acid (final concentration).
5; Incubate; 30 min; room temperature.
6; Reagent; 4 uL; Fe-XO solution was added to each well.
8; Incubation; 30 min; room temperature
9; Detector; absorbance; Read 1 at 405 nm absorbance using ViewLux (PerkinElmer) CCD imager.
10; Detector; absorbance; Read 2 at 573 nm absorbance using ViewLux (PerkinElmer) CCD imager.
NOTES (numbers refer to sequence above)
1; 40 nM ALOX15 (final concentration) in buffer solution (25 mM Hepes, 0.01% Triton X-100, pH 7.5) was dispensed in columns 1, 2, 5 - 48. Column 1 is neutral (100% activity). Buffer only was dispensed in columns 3 and 4 as no enzyme negative controls. The plates were covered with metal lids with gas-exchange holes.
2; Compounds were pin transferred via a Kalypsys Pin Tool (Wako USA) in column 5 - 48. Control compound was transferred in column 2, titration of nordihydroguaiaretic acid (NDGA, Sigma-Aldrich, N5023) with top concentration of 10 mM in DMSO then 1:2 dilution in duplicate. Dilution factor of 23 nL into 4 uL final assay volume.
3; Covered assay plates were incubated for 15 min at room temperature.
4; Substrate was added to start the reaction; 50 uM arachidonic acid (Sigma-Aldrich, St. Louis, MO) was dispensed throughout the plate.
6; Chromogenic detection reagent solution (divalent iron/xylenol orange, Fe-XO) was added to each well: 200 uM xylenol orange, 300 uM ferrous ammonium sulfate prepared freshly in 50 mM sulfuric acid.
9, 10; Two absorbance readouts were obtained at 405 nm and at 573 nm using a ViewLux high-throughput CCD plate imager (PerkinElmer). The 573 to 405 (Read 2 / Read 1) absorbance ratio was used to compute reaction progress.
Consider `O=C(O)C1=NOC2CN(Cc3cccc(Br)n3)CC12` (stereo not given), for which the outcome was inactive.

Turning to `c1cnc2nc(C3CCNCC3)[nH]c2c1`, the result was inactive. Regarding `c1ccc(CC2CN3CCCC3CN2)cc1` (stereo not given), the outcome was inactive. To `COc1ccc(C(CN)N2CCCC2)cc1` (stereo not given) belongs “inactive”; to `O=C1NC2(Cc3ccccc31)CN(CC1CC1)C2`, “inactive”; to `CN(C)c1ccc(CN2CCC3(CC2)C(=O)Nc2ccccc23)cc1`, “inactive”. For `O=C1Nc2ccccc2CN(Cc2ccncc2)C12CCNCC2`, the molecule was called inactive. With `CC(C)C1CN2CCCC2CN1` (stereo not given), the call was inactive. Then `CNC1CCc2ccccc21` (stereo not given), with “inactive”; and `O=C(Cc1ccc(Cl)cc1)N1Cc2ccccc2CC2(CCCN2CC2CCNC2)C1` (stereo not given), with “inactive”; and `O=C1Nc2ccccc2C12CCN(CC1CCCCC1)CC2`, with “inactive”. Consider `COc1ccc(CC(=O)N2Cc3ccccc3CC3(CCCCN3C)C2)cc1` (stereo not given), for which the molecule was classed as inactive. To `FC(F)(F)CN1C2CCC1CN(c1cncc(Br)c1)C2` belongs “inactive”; to `CCN1CCCCC12Cc1ccccc1CN(C(=O)Cc1ccc(OC)cc1)C2` (stereo not given), “inactive”; to `O=C(O)C1=NOC2CN(Cc3ccccc3)CC12` (stereo not given), “inactive”.

In the case of `O=[S+]1([O-])NC2(CCN(CC3CCOCC3)C2)COc2ccncc21` (stereo not given), the molecule was classed as inactive. On to `CC1CN2CCCCC2CN1` (stereo not given), for which the molecule was called inactive. With `CCCCC1CN2CCCC2CN1` (stereo not given), the call was inactive. In the case of `CNC(C)c1ccc(Cl)cc1` (stereo not given), the call was inactive.

Turning to `CCN1CCCCC12Cc1ccccc1CN(C(=O)Cc1ccccc1)C2` (stereo not given), the result was inactive.
